Drawing on PubChem BioAssay (NCI), this text covers growth for nine compounds.

The panel holds about 83,000 compounds, 20% with a hit somewhere; the sample as a whole holds those more often.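 In brief: 96-well plates, 48 h treatment, single concentration, percent growth endpoint.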 Unmarked numbers belong to inactive results. Activity calls are given as the source filed them. How the source made its calls: active means growth percent below 10; inactive means the rest.

What all share (experiment): NCI-60 one-dose screen, 48 h (100 = growth as untreated, 0 = no growth, -100 = all killed)
One assay relates to HT29 colon. The settings on record: 10 µM unless noted.
In another assay the test system is SNB-75 CNS. The settings on record: 10 µM unless noted.
A further assay deals with SNB-19 CNS. The conditions noted are these: 10 µM unless noted.
In the next assay the test system is U251 CNS. The conditions noted are these: 10 µM unless noted.
The test system of the next assay is PC-3 prostate. The settings on record: 10 µM unless noted.
Another assay has as its system SK-MEL-5 melanoma. The conditions noted are these: 10 µM unless noted.
The next assay relates to UACC-62 melanoma. The settings on record: 10 µM unless noted.
A further assay deals with LOX IMVI melanoma. The settings on record: 10 µM unless noted.
A further assay has as its system SK-MEL-28 melanoma. The settings on record: 10 µM.
The subject of the next assay is SK-MEL-2 melanoma. The conditions noted are these: 10 µM unless noted.
The subject of another assay is SN12C renal. The settings on record: 10 µM unless noted.
A further assay has as its system UO-31 renal. The conditions noted are these: 10 µM unless noted.
The subject of a further assay is TK-10 renal. The conditions noted are these: 10 µM unless noted.
Another assay relates to ACHN renal. The settings on record: 10 µM unless noted.
A further assay concerns CAKI-1 renal. The conditions noted are these: 10 µM unless noted.
The next assay deals with A498 renal. The settings on record: 10 µM unless noted.
For the next assay, the system named is CCRF-CEM leukemia. The conditions noted are these: 10 µM unless noted.
The subject of a further assay is MOLT-4 leukemia. The settings on record: 10 µM unless noted.
For the next assay, the system named is SR leukemia. The settings on record: 10 µM unless noted.

`CCCCc1c(CCC)c(=N)c2ccccc2n1C`: the growth with HT29 colon is 26.6%; in the assay on SNB-75 CNS, 96.8%; in the assay with SNB-19 CNS, 111%; in the assay on U251 CNS it was 59.3%; in the assay with PC-3 prostate, 77.2%; in the assay on SK-MEL-5 melanoma it was 78%. Further, the growth is 97.9% in the assay on UACC-62 melanoma; 59% in the assay on LOX IMVI melanoma; 72.2% in the assay with SK-MEL-28 melanoma; 101% with SK-MEL-2 melanoma; 79.7% in the assay on SN12C renal; 65.6% in the assay with UO-31 renal. The growth in the assay with TK-10 renal was 84.3%; with ACHN renal it was 78.4%; with CAKI-1 renal, 81%; in the assay on A498 renal, 75.9%; in the assay on CCRF-CEM leukemia, 49.8%; in the assay with MOLT-4 leukemia, 60.6%. Further, in the assay with SR leukemia, the growth is 6.82% (active).

As to `O=C(N/N=C/c1ccccc1O)C(=O)Nc1ccc(F)cc1`, the growth in the assay with HT29 colon was 40.9%; with SNB-75 CNS it was 85.5%; with SNB-19 CNS it was 53.9%; in the assay with U251 CNS, 33.5%; in the assay on PC-3 prostate, 54.7%; with SK-MEL-5 melanoma it was 55.5%. The growth with UACC-62 melanoma was 35.1%; with LOX IMVI melanoma it was 27.2%; with SK-MEL-28 melanoma, 59.4%; in the assay with SK-MEL-2 melanoma, 71.6%; with SN12C renal, 44.5%; in the assay with UO-31 renal it was 19.3%. Moreover, the growth in the assay with TK-10 renal was 53.8%; with ACHN renal, 30.4%; in the assay on CAKI-1 renal, 22.7%; in the assay with A498 renal, 92.4%; in the assay with CCRF-CEM leukemia it was 23%; in the assay with MOLT-4 leukemia, 21.3%. Further, the growth in the assay on SR leukemia is 23.3%.

Regarding `COc1ccc(Nc2cc(C)nc(NCc3ccccc3)n2)cc1`, the growth in the assay on HT29 colon was 11%; in the assay with SNB-75 CNS it was 49%; with SNB-19 CNS, 57.1%; in the assay on U251 CNS it was 15.8%; with PC-3 prostate, 28.1%; with SK-MEL-5 melanoma, 61.9%. Also, the growth in the assay with UACC-62 melanoma was 69.3%; in the assay on LOX IMVI melanoma, -57.5% (active); in the assay with SK-MEL-28 melanoma, 63.9%; with SK-MEL-2 melanoma it was 31.1%; with SN12C renal, 38.2%; in the assay with UO-31 renal, 42%. Besides, the growth is 37.9% with TK-10 renal; 36.3% with ACHN renal; 30.8% in the assay on CAKI-1 renal; 81% in the assay with A498 renal; -3.8% (active) with CCRF-CEM leukemia; 3.02% (active) in the assay on MOLT-4 leukemia. Moreover, the growth with SR leukemia is 0.982% (active).

Turning to `Nc1nonc1-n1nncc1-c1cccnc1`, the growth in the assay with HT29 colon was 107%; with SNB-75 CNS, 81.2%; with SNB-19 CNS, 129%; in the assay on U251 CNS, 101%; with PC-3 prostate, 105%; with SK-MEL-5 melanoma, 106%. The growth in the assay with UACC-62 melanoma is 112%; in the assay on LOX IMVI melanoma, 98.3%; in the assay on SK-MEL-28 melanoma it was 105%; in the assay on SK-MEL-2 melanoma, 111%; in the assay with SN12C renal, 117%; in the assay with UO-31 renal, 92.9%. Moreover, the growth is 107% in the assay on TK-10 renal; 105% in the assay with ACHN renal; 95.1% in the assay on CAKI-1 renal; 81.9% in the assay with A498 renal; 106% with CCRF-CEM leukemia; 91.4% with MOLT-4 leukemia. For the same compound, in the assay on SR leukemia, the growth was 103%.

With `CC1=C(CC(=O)c2cccc([N+](=O)[O-])c2)C(=O)c2ccccc2C1=O`, the growth is 106% in the assay with HT29 colon; -84.6% (active) in the assay on SNB-75 CNS; 13% in the assay with SNB-19 CNS; -81% (active) in the assay with U251 CNS; 42.8% with PC-3 prostate; 4.78% (active) in the assay on SK-MEL-5 melanoma. The growth in the assay with UACC-62 melanoma is -50.8% (active); in the assay with LOX IMVI melanoma, -51.9% (active); with SK-MEL-28 melanoma it was -89.9% (active); with SK-MEL-2 melanoma, -36.2% (active); in the assay on SN12C renal, -36% (active); in the assay with UO-31 renal, -64.3% (active). The growth in the assay on TK-10 renal is -43.1% (active); with ACHN renal, 13.8%; with CAKI-1 renal it was -28.1% (active); with A498 renal it was 68%; in the assay on CCRF-CEM leukemia, 4.59% (active); in the assay with MOLT-4 leukemia it was 36.5%. Moreover, the growth with SR leukemia was -46.1% (active).

Turning to `CC(=O)c1ccc(Cc2ccc(C(C)=O)s2)s1`, the growth in the assay with HT29 colon was 103%; with SNB-75 CNS, 96.9%; in the assay with SNB-19 CNS, 98.8%; with U251 CNS, 98%; in the assay with PC-3 prostate, 93.8%; with SK-MEL-5 melanoma, 100%. In addition, the growth in the assay on UACC-62 melanoma was 96.4%; in the assay with LOX IMVI melanoma it was 93.7%; in the assay with SK-MEL-28 melanoma, 112%; with SK-MEL-2 melanoma, 98.9%; with SN12C renal, 98%; in the assay with UO-31 renal, 88.2%. In addition, the growth in the assay on TK-10 renal was 94.9%; in the assay on ACHN renal, 100%; with CAKI-1 renal it was 96.4%; in the assay on A498 renal it was -68.7% (active); with CCRF-CEM leukemia, 95.5%; in the assay with MOLT-4 leukemia it was 83.2%. Further, in the assay on SR leukemia, the growth was 89.4%.

Regarding `Cc1ccc(CN2CCC(C(=O)Nc3ccc(-c4cc5ccccc5[nH]4)cc3)CC2)o1`, the growth with HT29 colon is 57.1%; in the assay on SNB-75 CNS, 100%; with SNB-19 CNS, 80%; in the assay on U251 CNS it was 39.8%; in the assay with PC-3 prostate it was 2.12% (active); with SK-MEL-5 melanoma it was 50.4%. Further, the growth in the assay on UACC-62 melanoma is 72.1%; with LOX IMVI melanoma it was 42.2%; in the assay on SK-MEL-28 melanoma it was 85.1%; in the assay with SK-MEL-2 melanoma it was 88.4%; in the assay with SN12C renal, 60.7%; in the assay with UO-31 renal, 47.5%. Further, the growth in the assay with TK-10 renal was 73%; with ACHN renal it was 44.3%; in the assay on CAKI-1 renal it was 71.7%; in the assay on A498 renal it was 4.02% (active); in the assay with CCRF-CEM leukemia, 8.89% (active); in the assay with MOLT-4 leukemia it was -4.18% (active). Moreover, in the assay with SR leukemia, the growth is 14.1%.

For `COc1cc(-c2c3c(c(Br)n2Cc2ccccc2)-c2nc(N)sc2CC3)cc(OC)c1OC`, the growth in the assay on HT29 colon was 105%; in the assay on SNB-75 CNS it was 73.7%; with SNB-19 CNS it was 88.2%; with U251 CNS, 85.3%; with PC-3 prostate, 78.6%; in the assay with SK-MEL-5 melanoma, 87.1%. Besides, the growth in the assay with UACC-62 melanoma is 68.3%; in the assay with LOX IMVI melanoma, 87.5%; with SK-MEL-28 melanoma it was 87.3%; in the assay on SK-MEL-2 melanoma, 101%; in the assay with SN12C renal it was 85.7%; in the assay with UO-31 renal, 70.6%. In addition, the growth in the assay on TK-10 renal was 119%; with ACHN renal, 88.3%; in the assay with CAKI-1 renal it was 97.4%; in the assay with A498 renal, 80.5%; in the assay with CCRF-CEM leukemia it was 44.4%; with MOLT-4 leukemia it was 50.6%. The growth in the assay with SR leukemia is 40.2%.

As to `Cc1ccc(C(=O)c2oc3ccc4c(C)cc(=O)oc4c3c2C)cc1`, the growth with HT29 colon was 14.3%; in the assay on SNB-75 CNS, 67.8%; with SNB-19 CNS it was 41.4%; with U251 CNS, 18.6%; in the assay on PC-3 prostate, 7.34% (active); in the assay on SK-MEL-5 melanoma it was -56.6% (active). Moreover, the growth with UACC-62 melanoma was 29.4%; with LOX IMVI melanoma, 33.2%; in the assay on SK-MEL-28 melanoma, 51.4%; in the assay on SK-MEL-2 melanoma it was 32.1%; in the assay on SN12C renal, 30.5%; in the assay with UO-31 renal, 9.48% (active). The growth is 32.9% in the assay with ACHN renal; 15.2% with CAKI-1 renal; 32.3% in the assay with A498 renal; 17.1% in the assay with CCRF-CEM leukemia; 7.13% (active) with MOLT-4 leukemia; 12.7% with SR leukemia.
